Among all 5,600 compounds or so, about 390 (7%) showed an effect of 50% or more. What follows is part of a selection rich in strong results, with near analogues and random picks from the rest. Starred links: 1 amine or outer side, 2 acyl side, 3 side chain; linkers in the order of their positions; H or OH if unused. Positions of bridges follow the written chain, without caps; N, C: chain ends. Non-standard residues stand in square brackets, D forms with d. Residues, ends and D or L forms follow the SMILES beside them. dTrp(2-Me) = Cc1[nH]c2ccccc2c1C[C@@H](N)C(=O)O; X5 = O=C(CCC[*:2])[*:1]
What was measured:
[1] = biological target: T1, Protein deacetylase HDAC6 (Homo sapiens) (UniProt Q9UBN7); settings: at 10 µM
T1 sequence (whole entry): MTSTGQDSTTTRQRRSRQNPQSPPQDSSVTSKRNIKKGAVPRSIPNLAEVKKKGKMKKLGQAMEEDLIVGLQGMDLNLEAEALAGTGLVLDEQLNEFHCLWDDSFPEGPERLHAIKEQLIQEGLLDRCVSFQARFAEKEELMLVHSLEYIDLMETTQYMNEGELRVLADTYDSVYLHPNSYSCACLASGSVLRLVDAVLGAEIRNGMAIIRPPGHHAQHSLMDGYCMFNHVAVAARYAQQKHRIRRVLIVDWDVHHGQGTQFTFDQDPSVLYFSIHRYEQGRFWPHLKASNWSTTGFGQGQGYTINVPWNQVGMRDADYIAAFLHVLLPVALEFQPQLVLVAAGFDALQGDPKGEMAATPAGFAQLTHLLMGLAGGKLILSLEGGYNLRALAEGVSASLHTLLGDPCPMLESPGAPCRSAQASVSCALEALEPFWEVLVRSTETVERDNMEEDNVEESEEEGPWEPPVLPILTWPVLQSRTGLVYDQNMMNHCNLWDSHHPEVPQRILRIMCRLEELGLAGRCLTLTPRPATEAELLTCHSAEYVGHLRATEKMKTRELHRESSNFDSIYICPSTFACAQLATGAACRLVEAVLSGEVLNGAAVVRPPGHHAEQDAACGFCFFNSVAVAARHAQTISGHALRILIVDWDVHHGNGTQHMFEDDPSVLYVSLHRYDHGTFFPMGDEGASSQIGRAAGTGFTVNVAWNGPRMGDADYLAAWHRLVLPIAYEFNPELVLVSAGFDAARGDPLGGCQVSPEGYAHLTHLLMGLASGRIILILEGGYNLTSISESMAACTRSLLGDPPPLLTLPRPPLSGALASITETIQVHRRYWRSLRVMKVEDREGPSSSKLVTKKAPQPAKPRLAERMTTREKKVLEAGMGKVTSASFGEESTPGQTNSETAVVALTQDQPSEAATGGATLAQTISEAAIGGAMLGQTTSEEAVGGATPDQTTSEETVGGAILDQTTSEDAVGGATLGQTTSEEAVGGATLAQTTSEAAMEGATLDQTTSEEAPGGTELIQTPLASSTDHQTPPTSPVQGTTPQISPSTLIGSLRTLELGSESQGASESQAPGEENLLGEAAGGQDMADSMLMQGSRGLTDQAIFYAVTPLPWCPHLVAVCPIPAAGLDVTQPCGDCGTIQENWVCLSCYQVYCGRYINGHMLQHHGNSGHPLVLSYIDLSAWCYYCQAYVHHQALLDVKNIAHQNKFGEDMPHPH

[2] = biological target: Protein deacetylase HDAC6 (Homo sapiens) (UniProt Q9UBN7); settings: at 10 µM; remark: listed apart in the source

Molecule | inhibition [1] | inhibition [2]
O=S(=O)(N[C@H](CO)C(C(F)(F)F)C(F)(F)F)c1ccc(Cl)s1 | 9.08% | –
CN(C)CCOC1=Cc2ccccc2Sc2ccc(Cl)cc21 | 96.6% | –
NS(=O)(=O)c1ccc(S(=O)(=O)Nc2cccc3c(Cl)c[nH]c23)cc1 | -6.04% | –
C[N+](C)(C)CC[N+]1(C)Cc2c(Cl)c(Cl)c(Cl)c(Cl)c2C1 | 10.9% | –
CC[C@H](C)[C@@H]1NC(=O)[C@H](Cc2ccc(OC)cc2)NC(=O)CCCSC[C@@H](C(=O)N2CCC[C@H]2C(=O)N[C@@H](CC(C)C)C(=O)NCC(N)=O)NC(=O)[C@H](CC(N)=O)NC(=O)[C@H](CCC(N)=O)NC1=O (Y(Me)IQNCPLG-NH2; linker N-5 via X5) | 11% | –
CC1=NN(c2ccccc2)C(=O)C1 | -9.97% | –
COc1cc(N)c(Cl)cc1C(=O)CCC1CCN(CCNS(C)(=O)=O)CC1 | -6.48% | –
CCCCN(CC)c1nc(C)nc2c1c(C)c(C)n2-c1c(C)cc(C)cc1C | 7.01% | –
Cc1ccc(C)c(OCCCC(C)(C)C(=O)O)c1 | 7.2% | –
CCN(CC)c1ccc(/C=N/NC(=O)c2ccc(O)cc2)cc1 | 80% | –
Cc1ccc(/C(=C\CN2CCCC2)c2cccc(/C=C/C(=O)O)n2)cc1 | -6.81% | –
O=C1C(Cl)=C(N2CCOCC2)C(=O)N1c1ccc(Cl)c(Cl)c1 | 86% | –
OC[C@H]1O[C@@H](Oc2cc(O)cc(/C=C/c3ccc(O)cc3)c2)[C@H](O)[C@@H](O)[C@@H]1O | 31.5% | –
Cn1cnc([N+](=O)[O-])c1Sc1ncnc2[nH]cnc12 | 12.8% | –
COc1ccc(C(=O)/C(Cc2cc(OC)c(OC)c(OC)c2)=C(\C(=O)O)c2ccc3c(c2)OCO3)cc1 | 26.5% | –
Oc1cccc(-c2c3nc(c(-c4cccc(O)c4)c4ccc([nH]4)c(-c4cccc(O)c4)c4nc(c(-c5cccc(O)c5)c5ccc2[nH]5)CC4)C=C3)c1 | 36.9% | –
O=[N+]([O-])c1cc([N+](=O)[O-])c(/C=C/c2ccc(Cl)c(Cl)c2)cc1/C=C/c1ccc(Cl)c(Cl)c1 | 7.35% | –
O=C(CN1CCN(Cc2ccc3c(c2)OCO3)CC1)N1c2ccccc2Sc2ccccc21 | 8.76% | –
Antimonyl (potassium tartrate trihydrate), CHEMBL2097098 | – | 13.3%
CC[C@H]1OC(=O)[C@@](C)(F)C(=O)[C@H](C)[C@@H](O[C@@H]2O[C@H](C)C[C@H](N(C)C)[C@H]2O)[C@](C)(OC)C[C@@H](C)C(=O)[C@H](C)[C@H]2N(CCCCn3cc(-c4cccc(N)c4)nn3)C(=O)O[C@]12C | 17.2% | –
O=C(C1CC1)N1CC[C@@H](Cc2n[nH]c(=O)n2-c2ccc(-c3ccc4occc4c3)cc2)C1 | 39.2% | –
Cc1nnc(C(C)C)n1[C@H]1C[C@H]2CC[C@@H](C1)N2CC[C@H](NC(=O)C1CCC(F)(F)CC1)c1ccccc1 | 25% | –
O=C1c2c(O)ccc(O)c2C(=O)c2c(NCCNCCO)ccc(NCCNCCO)c21 | 28.6% | –
O=C(O)CC(O)C(=O)O (stereo unspecified) | 3.05% | –
O=C(N/N=C/c1ccc([N+](=O)[O-])o1)c1ccc(O)cc1 | 18.8% | –
OC[C@H]1O[C@@H](Oc2cc3c(O)cc(O)cc3[o+]c2-c2ccc(O)c(O)c2)[C@H](O)[C@@H](O)[C@@H]1O | 27.8% | –

Molecule | inhibition [1] | inhibition [2]
O=c1cc(-c2ccccc2)oc2cc(O)c(O)c(O)c12 | 99.6% | –
Cc1csc(NC(=O)CSc2ccc(-c3ccccc3)nn2)n1 | 31.4% | –
OCc1cc(C(O)CNCCCCCCOCCCCc2ccccc2)ccc1O (stereo unspecified) | -5.85% | –
COc1ccc(-n2c(C)c([N+](=O)[O-])c3ccc(O)cc32)cc1 | 12.7% | –
Cc1[nH]c2ccccc2c1C[C@@H](NC(=O)[C@@H](N)Cc1c[nH]cn1)C(=O)N[C@@H](C)C(=O)N[C@@H](Cc1c[nH]c2ccccc12)C(=O)N[C@H](Cc1ccccc1)C(=O)N[C@@H](CCCCN)C(N)=O (H-H[dTrp(2-Me)]AW[dF]K-NH2) | -0.06% | –
O=C(Nc1cccc(Nc2ncc(Br)c(NCCc3cnc[nH]3)n2)c1)N1CCCC1 | 41.2% | –
COc1cccc(CN(C(=O)CC(C)(C)C)[C@H]2C[C@@H](C(=O)N3CCNCC3)N(Cc3ccc4c(c3)OCO4)C2)c1 | 2.2% | –
Cc1ccc(C(=O)c2cc(O)c(O)c([N+](=O)[O-])c2)cc1 | -8.08% | –
NC(=O)N/N=C/c1ccc([N+](=O)[O-])o1 | -5.79% | –
C/C(=C\CNc1ncnc2[nH]cnc12)CO | 5.74% | –
CCc1nc2ccc(Cl)cn2c1C(=O)NCc1ccc(N2CCC(c3ccc(OC(F)(F)F)cc3)CC2)cc1 | 6.99% | –
CCOC(=O)Nc1ccc2c(c1)N(C(=O)CN(CC)CC)c1ccccc1CC2 | 18.9% | –
OCc1ccccc1O[C@@H]1O[C@H](CO)[C@@H](O)[C@H](O)[C@H]1O | -9.23% | –
O[C@@H]1CO[C@H]2[C@@H]1OC[C@@H]2O | 0.18% | –
Cc1nc(C#Cc2ccnc(Cl)c2)c(C)n1-c1ccc(F)cc1 | 5.29% | –
CC(=O)OC[C@H]1O[C@@H](n2ccc(=O)[nH]c2=O)[C@H](OC(C)=O)[C@@H]1OC(C)=O | 41.6% | –
Cn1c(=O)n(-c2ccc(C(C)(C)C#N)cc2)c2c3cc(-c4cnc5ccccc5c4)ccc3ncc21 | -9.93% | –
N=C(N)NCCC(=O)O | 1.27% | –
CCN(c1cc(C#CCN2CCOCC2)cc(C(=O)NCc2c(C)cc(C)[nH]c2=O)c1C)[C@H]1CC[C@H](N(C)CCOC)CC1 | -8.25% | –
CCSc1ccc2c(c1)N(CCCN1CCN(C)CC1)c1ccccc1S2 | 70.4% | –
CCCCCCCCCCCCCCC[C@@H](O)[C@@H](N)CO | 26% | –
O=[N+]([O-])c1cc2nc(O)c(O)nc2cc1[N+](=O)[O-] | -5.28% | –
CC(C)(C)c1ccc(-c2nc3c(N4CCN(Cc5ccc6nccnc6c5)CC4)cccc3[nH]2)cc1 | 110% | –
CC(C)C[C@H](NC(=O)[C@@H](COC(C)(C)C)NC(=O)[C@H](Cc1ccc(O)cc1)NC(=O)[C@H](CO)NC(=O)[C@H](Cc1c[nH]c2ccccc12)NC(=O)[C@H](Cc1cnc[nH]1)NC(=O)[C@@H]1CCC(=O)N1)C(=O)N[C@@H](CCCNC(=N)N)C(=O)N1CCC[C@H]1C(=O)NNC(N)=O | 7.12% | –
COc1ccc(C(=O)c2ccccc2O)c(O)c1 | 8.93% | –
ANTIMONY POTASSIUM TARTRATE TRIHYDRATE, CHEMBL2097098 | – | 31.4%

Molecule | inhibition [1] | inhibition [2]
NC(C(=O)O)c1ccc(C(=O)O)c(O)c1 (racemic) | -7.25% | –
Cc1ncc(-c2csc(N=C(N)N)n2)[nH]1 | 3.96% | –
Nn1cnc2cc3ccccc3cc2c1=O | 17.4% | –
NC(C(=O)O)c1cc(O)cc(O)c1 (stereo unspecified) | 9.39% | –
CN(C)CCC=C1c2ccccc2C=Cc2ccccc21 | 63.9% | –
N#C[C@@H]1CCCN1C(=O)CNC12CC3CC(CC(O)(C3)C1)C2 | -7.44% | –
Cc1cc(-c2ccc(CC(=O)Nc3ccc(-c4cccnc4)cc3)cc2)ccn1 | 37.6% | –
Cc1ccccc1/N=N/c1ccc(/N=N/c2c(O)ccc3ccccc23)c(C)c1 | 12% | –
CNC(=O)CN(CCN(CCN(CC(=O)O)CC(=O)NC)CC(=O)O)CC(=O)O | 17.5% | –
O=C(Nc1ccc(Cl)cc1)Nc1cccc(-c2cccc(N3CCCC3)n2)c1 | 20.6% | –
Nc1ccc(S(=O)(=O)O)cc1 | 9.02% | –
O=C1[C@H]2CCCC[C@H]2C(=O)N1CCCCN1CCN(c2nsc3ccccc23)CC1 | 9.58% | –
Cn1cnc(-c2cc3nccc(Oc4ccc(NC(=S)NC(=O)Cc5ccccc5)cc4F)c3s2)c1 | 28% | –
O=c1[nH]c2ccccc2n1C1CCN(CCOc2ccccc2)CC1 | 20.9% | –
COc1ccccc1C(=O)Nc1cc2c(cc1N1CCCC1)n(C)c(=O)n2C | 46.1% | –
O=C1c2ccccc2C(=O)C1c1ccc(Br)cc1 | 95.5% | –
BIS(MALTOLATO)OXOVANADIUM(IV), CHEMBL286447 | – | 51.3%
c1ccc(Oc2nc3ncnc-3c(NC3CCCCC3)[nH]2)cc1 | -6.25% | –
CN1CCN(CCCN2c3ccccc3Sc3ccc(C(F)(F)F)cc32)CC1 | 59.5% | –
N[C@H](Cc1c[nH]c2ccccc12)C(=O)O | 12% | –
O=C(O)C[C@H]1CC[C@H](c2ccc(NC(=O)c3nnc(Nc4ccc(F)c(F)c4)o3)cc2)CC1 | 35.2% | –
CCCCC1(COC(=O)CCC(=O)O)C(=O)N(c2ccccc2)N(c2ccccc2)C1=O | 37.6% | –
O=C1C(O)=C(O)C(=O)C(O)=C1O | 1.19% | –
CC1=C(C(=O)Nc2cc3cn[nH]c3cc2F)C(c2ccc(C(F)(F)F)cc2)CC(=O)N1 (stereo unspecified) | 24.4% | –
COC(=O)[C@H](NC(=O)c1cc(-c2ccccc2)nc2ccccc12)c1ccccc1 | 30.8% | –
CCCOc1ccc2[nH]c(NC(=O)OC)nc2c1 | 31.6% | –

Molecule | inhibition [1] | inhibition [2]
CO[C@@H]1[C@H](OC(=O)/C=C/C=C/C=C/C=C/C(=O)O)CC[C@]2(CO2)[C@H]1[C@@]1(C)O[C@@H]1CC=C(C)C | 3.49% | –
O=c1c(O)c(-c2ccc(O)cc2)oc2cc(O)cc(O)c12 | 98.8% | –
COc1ccc(Cl)cc1NC(=O)Nc1cc(C)nc2ccccc12 | 16.6% | –
O=c1[nH]nc2c3c(cccc13)N=C(CN1Cc3ccccc3C1)N2 | -8.46% | –
O=S(=O)(NC1CCNCC1)c1cc(S(=O)(=O)c2ccccc2)ccc1C(F)(F)F | -7.14% | –
AURANOFIN, CHEMBL1366 | – | -8.98%
COc1ccccc1OCC(O)COC(N)=O (stereo unspecified) | 75.6% | –
CNc1nc(NCc2ccc(NS(C)(=O)=O)cc2Cl)cc(-c2ccccn2)n1 | 13.6% | –
Cn1ccc2cc(NC(=O)Nc3cccnc3)ccc21 | 88.1% | –
CCOc1ccc(-n2c(C(C)N(Cc3cccnc3)C(=O)Cc3ccc(F)c(C(F)(F)F)c3)nc3ncccc3c2=O)cc1 (racemic) | -3.08% | –
Nc1cccc(-c2cc3c(Oc4cccc(O)c4)ncnc3[nH]2)c1 | 55.1% | –
Cc1nnsc1C(=O)Nc1ccc(-n2nc(C(F)(F)F)cc2C(F)(F)F)cc1 | 8.76% | –
CCS(=O)(=O)c1ccc2oc(-c3ccc4ccccc4c3)nc2c1 | 97.2% | –
Oc1ccnc2cc(Cl)ccc12 | 28.9% | –
O=C(O)C1CCCN(CCC=C(c2ccccc2)c2ccccc2)C1 (stereo unspecified) | 18.1% | –
COc1cc(C(=S)N2CCOCC2)cc(OC)c1OC | 14.8% | –
CCCCc1ccc2[nH]c(NC(=O)OC)nc2c1 | 48% | –
O=C(O)c1cccc(-c2noc(-c3ccccc3F)n2)c1 | 105% | –
CCCCCNCC(N)=O | 19.9% | –
CN1CCC(Nc2ncc3ncnc(Nc4ccc(F)c(Cl)c4)c3n2)CC1 | 20.6% | –
C=C1C(=O)O[C@H]2[C@H]1CC/C(C)=C\CC[C@@]1(C)O[C@@H]21 | 9.8% | –
O=C(O)c1ccc(NC(=O)[C@H](Cc2ccc(O)cc2)NC(=O)c2ccccc2)cc1 | 10.6% | –
O=C(c1c(O)nc2cc(Cl)ccc2c1O)C1CC1 | -2.41% | –

Source: ChEMBL document CHEMBL4808148, “HDAC6 screening dataset using tau-based substrate in an enzymatic assay yields selective inhibitors and activators” (2021)
